# Test results as given in PMC5540273 (PLoS ONE, 2017).
# Tested on: STK35
# Details: concentration: 1 μM, replicates: in singlicate; n = 1
# 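Also: KINOMEscan kinase panel screen.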
row,Structure (SMILES),%Inh
1,CN1CCC(n2cnc(-c3ccc(F)cc3)c2-c2ccnc(NC3CCNCC3)n2)CC1 [SB-229482],0%
2,COc1cc2ncnc(Nc3ccc(OCc4ccccc4Br)c(Cl)c3)c2cc1OC.Cl [GI261590],18%
3,CC(=O)Nc1n[nH]c2ncc(-c3ccccc3)cc12 [SB-548492],10%
4,CNc1nccc(-c2c(-c3ccc(F)cc3)ncn2C2CCN(C)CC2)n1 [SB-222903],0%
5,O=C(Nc1ccccc1F)NC1CCN(c2ccnc(Nc3ccc(F)cc3)n2)C1 (centres unmarked) [GSK1379722],0%
6,O=C(NCCCN1CCCC1=O)c1cnc(NCc2cc(Cl)ccc2Cl)nc1NC1CCNCC1,0%
7,O=c1cc(N2CCOCC2)nc2n(Cc3cccc(Cl)c3)ccn12 [GSK2296823],6%
8,Nc1n[nH]c2nnc(-c3ccccc3)cc12 [SB-517389],0%
9,O=C(Nc1n[nH]c2nc(-c3ccco3)c(Br)cc12)c1ccc(CN2CCCC2)cc1.O=C(O)[C@H](O)[C@@H](O)C(=O)O [SB-742352],26%
10,Nc1nc(-c2cccnc2)c(-c2ccnc3ccccc23)s1 [GW684083],0%
11,c1ccc(-c2ccc3c(-c4ccnc(Nc5ccc6c(c5)OCCO6)n4)cnn3n2)cc1 [GW818941],8%
12,Nc1nc(-c2ccc3c(N)n[nH]c3c2)cc(N2CCC[C@@H](C(=O)Nc3ccccc3)C2)n1.O=C(O)C(F)(F)F.O=C(O)C(F)(F)F [GSK2288359],0%
13,COC(=O)c1cccc(NC(=O)NCCNc2ccnc(Nc3ccc(F)cc3)n2)c1 [GSK1379883],0%
14,COC(=O)c1c(-c2ccccc2)c2cc(Cl)ccc2c(=O)n1Cc1ccc(S(C)(=O)=O)cc1,15%
15,FC(F)(F)c1ccc(-c2cc(-c3c[nH]nc3-c3ccccn3)ccn2)cc1 [GW599550],0%
16,COc1ccc(NC(=O)c2ccc(-c3cc(-c4nnc(C)o4)ccc3C)cc2)cc1 [GW595885],0%
17,COc1ccc(-c2nc3n(c2-c2ccncc2)CCC3)cc1 [SKF-104493],0%
18,Cl.Cl.c1ccc(-c2cc3ccncc3cc2OC2CCNCC2)cc1 [GSK1122999],0%

row,Structure (SMILES),%Inh
1,CS(=O)(=O)CCNCc1nc(-c2ccc3ncnc(Nc4ccc(OCc5cccc(F)c5)c(Cl)c4)c3c2)cs1.Cl [GW583340],0%
2,Cn1ccc2ncnc(Oc3ccc(NC(=O)Nc4cccnc4)c(Cl)c3)c21,6%
3,Fc1cccc(COc2ccc(Nc3ncnc4sc(-c5ccc[nH]5)cc34)cc2Cl)c1 [GW707818],0%
4,Cl.Cn1ccc(-c2cccc(Nc3ccnc4cc(-c5nccs5)ccc34)c2)n1 [GW525701],0%
5,CS(=O)(=O)CCNCc1ccc(-c2ccc3ncnc(Nc4ccc(OCc5ccccc5)c(Cl)c4)c3c2)o1.Cl [GW574783],0%
6,COc1ccc(Nc2nccc(N3CCC(NC(=O)Nc4ccc5c(c4)OCO5)C3)n2)cc1 (centres unmarked) [GSK1379745],8%
7,Fc1cccc(COc2ccc(Nc3ncnc4nn5ccccc5c34)cc2Cl)c1 [GW689066],0%
8,Cc1ccc(O)cc1Nc1cc(C(F)(F)F)nc2ccc(-c3ccncc3)cc12 [GW630823],0%
9,Cl.Fc1ccccc1COc1ccc(Nc2ncnc3ccc(-c4nnc(C(F)(F)F)o4)cc23)cc1Cl [GW424170],0%
10,Clc1ccc(-c2cc(-c3c[nH]nc3-c3ccccn3)ccn2)cc1 [GW681251],0%
11,C[C@H]1CC[C@@H](C(=O)Nc2ccccc2)CN1c1cc(-c2ccc3c(N)n[nH]c3c2)nc(N)n1 [GSK2283293],0%
12,Oc1ccc2ncnc(Nc3ccc(OCc4ccccc4)cc3)c2c1 [GI262866],7%
13,N#Cc1ccc(Oc2ccc(Nc3ncnc4cc[nH]c34)cc2Cl)cc1,27%
14,CC(C)(C)c1ccc(-n2cnc3c(N)ncnc32)cc1 [SKF-97263],11%
15,Cc1ccc(C)c(NC(=O)NCCNc2ccnc(Nc3ccc(F)cc3)n2)c1 [GSK1379878],0%
16,CCn1c(-c2ccncc2)nc2cnccc21 [SB-735216],0%
17,COc1ccc(NC(=O)Nc2ccc(C)c(-c3ccc(C(=O)Nc4ccncc4)cc3)c2)cc1 [GSK1398475],0%
18,Clc1cc(Nc2ncnc3cc[nH]c23)ccc1OCc1ccccn1,0%

# Tested on: STK36
# Details: concentration: 1 μM, replicates: in singlicate; n = 1
row,Structure (SMILES),%Inh
1,CN1CCC(n2cnc(-c3ccc(F)cc3)c2-c2ccnc(NC3CCNCC3)n2)CC1 [SB-229482],24%
2,COc1cc2ncnc(Nc3ccc(OCc4ccccc4Br)c(Cl)c3)c2cc1OC.Cl [GI261590],0%
3,CC(=O)Nc1n[nH]c2ncc(-c3ccccc3)cc12 [SB-548492],12%
4,CNc1nccc(-c2c(-c3ccc(F)cc3)ncn2C2CCN(C)CC2)n1 [SB-222903],3%
5,O=C(Nc1ccccc1F)NC1CCN(c2ccnc(Nc3ccc(F)cc3)n2)C1 (centres unmarked) [GSK1379722],0%
6,O=C(NCCCN1CCCC1=O)c1cnc(NCc2cc(Cl)ccc2Cl)nc1NC1CCNCC1,0%
7,O=c1cc(N2CCOCC2)nc2n(Cc3cccc(Cl)c3)ccn12 [GSK2296823],0%
8,Nc1n[nH]c2nnc(-c3ccccc3)cc12 [SB-517389],0%
9,O=C(Nc1n[nH]c2nc(-c3ccco3)c(Br)cc12)c1ccc(CN2CCCC2)cc1.O=C(O)[C@H](O)[C@@H](O)C(=O)O [SB-742352],54%
10,Nc1nc(-c2cccnc2)c(-c2ccnc3ccccc23)s1 [GW684083],0%
11,c1ccc(-c2ccc3c(-c4ccnc(Nc5ccc6c(c5)OCCO6)n4)cnn3n2)cc1 [GW818941],25%
12,Nc1nc(-c2ccc3c(N)n[nH]c3c2)cc(N2CCC[C@@H](C(=O)Nc3ccccc3)C2)n1.O=C(O)C(F)(F)F.O=C(O)C(F)(F)F [GSK2288359],0%
13,COC(=O)c1cccc(NC(=O)NCCNc2ccnc(Nc3ccc(F)cc3)n2)c1 [GSK1379883],0%
14,COC(=O)c1c(-c2ccccc2)c2cc(Cl)ccc2c(=O)n1Cc1ccc(S(C)(=O)=O)cc1,15%
15,FC(F)(F)c1ccc(-c2cc(-c3c[nH]nc3-c3ccccn3)ccn2)cc1 [GW599550],0%
16,COc1ccc(NC(=O)c2ccc(-c3cc(-c4nnc(C)o4)ccc3C)cc2)cc1 [GW595885],0%
17,Cl.Cl.c1ccc(-c2cc3ccncc3cc2OC2CCNCC2)cc1 [GSK1122999],88%
18,CS(=O)(=O)CCNCc1nc(-c2ccc3ncnc(Nc4ccc(OCc5cccc(F)c5)c(Cl)c4)c3c2)cs1.Cl [GW583340],0%

row,Structure (SMILES),%Inh
1,Cn1ccc2ncnc(Oc3ccc(NC(=O)Nc4cccnc4)c(Cl)c3)c21,13%
2,Fc1cccc(COc2ccc(Nc3ncnc4sc(-c5ccc[nH]5)cc34)cc2Cl)c1 [GW707818],0%
3,Cl.Cn1ccc(-c2cccc(Nc3ccnc4cc(-c5nccs5)ccc34)c2)n1 [GW525701],0%
4,CS(=O)(=O)CCNCc1ccc(-c2ccc3ncnc(Nc4ccc(OCc5ccccc5)c(Cl)c4)c3c2)o1.Cl [GW574783],0%
5,COc1ccc(Nc2nccc(N3CCC(NC(=O)Nc4ccc5c(c4)OCO5)C3)n2)cc1 (centres unmarked) [GSK1379745],0%
6,Fc1cccc(COc2ccc(Nc3ncnc4nn5ccccc5c34)cc2Cl)c1 [GW689066],0%
7,Cc1ccc(O)cc1Nc1cc(C(F)(F)F)nc2ccc(-c3ccncc3)cc12 [GW630823],0%
8,Cl.Fc1ccccc1COc1ccc(Nc2ncnc3ccc(-c4nnc(C(F)(F)F)o4)cc23)cc1Cl [GW424170],0%
9,Clc1ccc(-c2cc(-c3c[nH]nc3-c3ccccn3)ccn2)cc1 [GW681251],0%
10,C[C@H]1CC[C@@H](C(=O)Nc2ccccc2)CN1c1cc(-c2ccc3c(N)n[nH]c3c2)nc(N)n1 [GSK2283293],0%
11,Oc1ccc2ncnc(Nc3ccc(OCc4ccccc4)cc3)c2c1 [GI262866],0%
12,N#Cc1ccc(Oc2ccc(Nc3ncnc4cc[nH]c34)cc2Cl)cc1,10%
13,CC(C)(C)c1ccc(-n2cnc3c(N)ncnc32)cc1 [SKF-97263],11%
14,Cc1ccc(C)c(NC(=O)NCCNc2ccnc(Nc3ccc(F)cc3)n2)c1 [GSK1379878],0%
15,CCn1c(-c2ccncc2)nc2cnccc21 [SB-735216],19%
16,COc1ccc(NC(=O)Nc2ccc(C)c(-c3ccc(C(=O)Nc4ccncc4)cc3)c2)cc1 [GSK1398475],0%
17,Clc1cc(Nc2ncnc3cc[nH]c23)ccc1OCc1ccccn1,12%
